Screens as filed in PubChem BioAssay.
The full list was thinned out, with hits kept by preference.
PglD DTNB: blocks C. jejuni PglD acetyltransferase activity | AID 602405 | inhibition, % at 12.5 µM | 0.098% of 360,000 active | purified PglD enzyme, DTNB colorimetric CoA detection; in the data active = inhibition above about 16%, passing the limit was not always enough; inconclusive = no clear call, values can overlap the other calls
ARNT TACC3 PPI: ARNT/TACC3 interaction disruption | Q9Y6A5 | inhibition, % at 9.99 µM | AlphaScreen His-ARNT PAS-B/GST-TACC3 binding, luminescence; TACC3 fragment carries E629A point mutation | 0.66% of 390,000 active;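 active = mean inhibition of replicates at least 50% and at least half of replicates each reaching 50%; inconclusive = half or more replicates reach 50% but mean below 50%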
NRP1-CendR mod: NRP-1/CendR interaction modulation | 0.85% of 360,000 active | O14786 | inhibition, % at 25 µM | AID 602438 | FAM-RPARPAR peptide binding to NRP-1, fluorescence polarization;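 active = inhibition or corrected inhibition above about 18%, plus a signal ratio from 0.5 to 1.5, limit read from the data, passing the limit was not always enough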
ERp5 block: ERp5 (human) disulfide isomerase inhibition | inhibition, % at 9.99 µM | 0.05% of 350,000 active | ERp5 insulin aggregation, absorbance 650 nm, 90 min | Q15084;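 active = mean replicate inhibition above about 25%, with every replicate also reaching it, limit read from the data, passing the limit was not always enough; inconclusive = only one of those two criteria met; inactive = neither criterion met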
PDI inh: PDI (human) enzyme inhibition | P07237 | PDI insulin aggregation turbidity, A650, 90 min | inhibition, % at 10 µM | 0.052% of 350,000 active;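 active = mean inhibition across replicates of 30% or more, whatever share of single replicates reach that level; inconclusive = mean inhibition below 30% while every single replicate reaches 30%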
Target sequence (P07237 whole entry, looked up): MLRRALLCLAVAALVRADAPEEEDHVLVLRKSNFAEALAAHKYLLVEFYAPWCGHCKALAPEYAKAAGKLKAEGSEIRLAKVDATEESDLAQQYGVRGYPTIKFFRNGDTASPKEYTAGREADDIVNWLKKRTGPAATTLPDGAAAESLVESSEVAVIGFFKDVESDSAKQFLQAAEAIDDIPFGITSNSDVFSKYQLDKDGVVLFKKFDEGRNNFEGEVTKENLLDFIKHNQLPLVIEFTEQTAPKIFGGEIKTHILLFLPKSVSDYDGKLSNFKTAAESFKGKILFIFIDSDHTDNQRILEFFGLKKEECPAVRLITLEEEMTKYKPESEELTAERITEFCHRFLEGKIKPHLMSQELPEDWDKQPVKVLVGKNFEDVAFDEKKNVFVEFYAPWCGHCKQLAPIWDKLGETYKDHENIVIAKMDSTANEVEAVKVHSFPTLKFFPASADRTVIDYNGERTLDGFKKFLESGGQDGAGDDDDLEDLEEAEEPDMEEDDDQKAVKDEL
ALR inh: blocks human ALR sulfhydryl oxidase activity | purified ALR, DTT oxidation, H2O2 HRP-luminol luminescence | 3.8% of 290,000 active | AID 485317 | inhibition, % (no concentration beside the values) | P55789;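 active = mean replicate inhibition above about 79%, with every replicate also reaching it, limit read from the data; inconclusive = only one of the two criteria met; inactive = mean below limit and not every replicate reaching it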
Target sequence (P55789 whole entry, looked up): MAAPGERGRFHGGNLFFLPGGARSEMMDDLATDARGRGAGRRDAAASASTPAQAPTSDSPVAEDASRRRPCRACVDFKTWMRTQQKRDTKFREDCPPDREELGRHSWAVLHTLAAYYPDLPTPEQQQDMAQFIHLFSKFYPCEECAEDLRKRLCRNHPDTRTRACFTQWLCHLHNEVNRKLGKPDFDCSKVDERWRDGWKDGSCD
Of the large screens only hits and unclear results are named; the others gave an inactive call.

O=C1c2ccccc2C(Nc2ccc3c(c2)OCCO3)N1Cc1ccccc1 (centres undefined)	ALR inh 97.6 (no result: ERp5 block, PDI inh)
Cc1cc(C)n(CC2CC(=O)N(c3cc(Cl)cc(Cl)c3)C2=O)n1 (centres undefined)	none (no result: ERp5 block)
OCC[C@@H]1C[C@@H](O)[C@H](O)[C@@]2(CCCO2)O1	none (no result: PglD DTNB)
CC1CC(Nc2ccccc2)c2ccccc2N1C(=O)c1ccncc1 (centres undefined)	none
O=C(C[C@@H]1CC[C@H](NC(=O)c2ccc3c(c2)OCO3)[C@@H](CO)O1)NC1Cc2ccccc2C1	none (no result: NRP1-CendR mod, PDI inh, ALR inh)
CCOc1ccc(-c2nnc(-c3cccs3)o2)cc1OCC	none (no result: ERp5 block, ALR inh)
COc1ccc(-c2nc(CSCC(=O)NCc3ccc4c(c3)OCO4)c(C)o2)cc1	none (no result: PDI inh)
CC12CCC(C(=O)N(CSC(=S)N/N=C\c3ccccc3O)C1=O)C2(C)C (centres undefined)	ARNT TACC3 PPI 66 (no result: ERp5 block)
C[C@@H]1CN([C@H](C)CO)C(=O)c2cccc(NS(=O)(=O)c3cccs3)c2O[C@@H]1CN(C)S(=O)(=O)c1ccccc1	none (no result: NRP1-CendR mod, PDI inh, ALR inh)
C[C@H]1CN([C@@H](C)CO)C(=O)c2cccc(NC(=O)C3CCOCC3)c2O[C@@H]1CN(C)S(=O)(=O)c1cccs1	none (no result: NRP1-CendR mod, PDI inh, ALR inh)
O=c1c2[nH]c3ccc(Br)cc3c2ncn1CCCn1ccnc1	ARNT TACC3 PPI 78.8 (no result: ERp5 block)
C=CCn1c(SCc2c(F)c(F)c(F)c(F)c2F)nc(O)cc1=O	ALR inh 99 (no result: PglD DTNB, ERp5 block)
CCS(=O)(=O)NCC[C@@H]1CC[C@H](NC(=O)Cc2ccccn2)[C@@H](CO)O1	none (no result: NRP1-CendR mod, PDI inh, ALR inh)
Cc1cccn2c(=O)c3cc(C(=O)NCCc4ccccc4)c(=N)n(Cc4ccco4)c3nc12	none
Cc1ccn2c(NC(C)(C)C)c(-c3cccs3)nc2c1	ALR inh 99.0 (no result: PglD DTNB)
Cc1ccc(CSCc2nnc(SCC(=O)N3CCN(c4ccccc4)CC3)n2C)cc1	none (no result: ERp5 block)
C[C@H]1CN([C@@H](C)CO)C(=O)c2cc(-c3ccccc3)cnc2O[C@@H]1CN(C)C(=O)Cc1cccnc1	none (no result: NRP1-CendR mod, PDI inh, ALR inh)
O=C1c2cccc(NCCNCCO)c2C(=O)c2cccc(NCCNCCO)c21	ARNT TACC3 PPI 47 (no result: PglD DTNB, ALR inh)
Nc1ccccc1Nc1cc(-c2cccc(Cl)c2)nn1-c1ccccc1	none (no result: PglD DTNB, ERp5 block)
COc1cccc(NC(=S)NNC(=O)Cn2nc(C(F)F)cc2C(F)F)c1	ALR inh 84.4 (no result: PglD DTNB)
CCCn1nnnc1NCc1ccc(N(CC)CC)cc1	ALR inh 98.4
CCC(C)NC(=O)c1ccc2c(SCC(=O)O)c3c(nc2c1)CCCC3 (centres undefined)	ALR inh 97 (no result: ERp5 block)
COC(=O)CSc1nc(-c2ccccc2)cc(-c2ccco2)c1C#N	ALR inh 95 (no result: ERp5 block)
CCCNC(=O)C[C@H]1CC[C@H]2[C@@H](COc3ccc(NC(=O)C4CCOCC4)cc3C(=O)N2C)O1	none (no result: PglD DTNB, ARNT TACC3 PPI, NRP1-CendR mod, PDI inh, ALR inh)
O=C(NCCCN1CCN(c2ccccc2)CC1)C1CCCN(c2ncnc3c2nc2n3CCCCC2)C1 (centres undefined)	ALR inh 99
COCC1CCN(Cc2nc(Cc3ccccc3Cl)no2)CC1	NRP1-CendR mod 21 (no result: PglD DTNB)
CC(C)n1c(NCc2ccccc2O)nc2ccccc21	ALR inh 98
CC(SCC(=O)Nc1ccccc1)c1nc2ccccc2c(=O)[nH]1 (centres undefined)	none
Cc1nnc(SCC(=O)Nc2ccc(Br)cc2)n(N)c1=O	none
Cc1cc(C)n2nc(SC(C)C(=O)Nc3ccccc3F)nc2n1 (centres undefined)	ARNT TACC3 PPI active
C[C@@]12CCC3[C@@](CCC4[C@@]3(C)CCC[C@@]4(C)C(=O)Nc3ccc(Cl)cc3)(CC1=O)C2 (some centres undefined)	NRP1-CendR mod 26.5
O=C(Cn1cccc1C(=O)c1ccccc1)NCCC1=CCCCC1	NRP1-CendR mod 22.8 (no result: PglD DTNB)
CC1(C)S[C@@H]2C(C(=O)OCc3ccccc3)NC(=O)N2C1C(=O)OCc1ccccc1 (some centres undefined)	NRP1-CendR mod 34
COc1ccc(C(CCN2CCN(c3ccccc3)CC2)c2c(O)cc(OC)cc2OC)cc1 (centres undefined)	none (no result: ERp5 block)
COC(=O)C[C@H]1c2cc(F)ccc2S(=O)(=O)N1c1ccc(N(C)C)cc1	ALR inh 99
CO[C@@H](CN(C)C(=O)c1cnccn1)[C@@H](C)CN([C@H](C)CO)S(=O)(=O)c1ccc(C)cc1	none (no result: NRP1-CendR mod, PDI inh, ALR inh)
Cc1noc(NS(=O)(=O)c2ccc(NC(=O)CS(=O)(=O)c3ccccc3)cc2)c1C	none (no result: ERp5 block)
CSc1nnc(-c2ccccc2)c(-c2ccccc2)n1	none (no result: PglD DTNB)
CC(C)NC(=O)N(C)C[C@H]1Oc2cc(C#CCN(C)C)ccc2S(=O)(=O)N([C@H](C)CO)C[C@@H]1C	none (no result: NRP1-CendR mod, PDI inh, ALR inh)
O=C(C[C@@H]1C[C@H]2c3cc(NC(=O)NC4CCCC4)ccc3O[C@H]2[C@@H](CO)O1)NCc1ccc(Cl)cc1	none (no result: NRP1-CendR mod, ERp5 block, PDI inh, ALR inh)
COc1cc(CNCc2ccccn2)ccc1OCc1ccc(Cl)c(Cl)c1	none
CC(=O)N1[C@@H]2c3ccc(-c4ccc(F)cc4)c(=O)n3C[C@@H]2[C@@H](CO)[C@@H]1C(=O)N(C)C	none (no result: NRP1-CendR mod, PDI inh, ALR inh)
Cc1cc(SCc2ccc(Cl)cc2Cl)nc(=O)[nH]1	ALR inh 98
COC(=O)CSc1nc(N)c(C#N)c(-c2ccco2)c1C#N	none (no result: ERp5 block, ALR inh)
Cc1[nH]c2ccccc2c1CCNC(=O)CCC(=O)c1ccccc1	ALR inh 95.3
CCNc1nc(CSc2ccccc2)nc2sc(C)c(C)c12	ALR inh 83 (no result: ERp5 block)
N#CC1=C(N)NC(=S)C(C(N)=O)C1c1ccccc1F (centres undefined)	ALR inh 84.4
N#C[C@H]1[C@@H](c2ccc(C3=CCCCC3)cc2)[C@@H](CO)N1S(=O)(=O)c1ccccc1	none (no result: NRP1-CendR mod, PDI inh, ALR inh)
O=C(CCC1CCCCC1)Nc1ccccc1-c1ccccc1	none
CC=Cc1ccc2n(c1=O)C[C@@H]1[C@@H](CO)[C@H](C(=O)N[C@H](C)c3ccccc3)[C@H]2N1Cc1ccccc1 (mixture of isomers)	none (no result: PglD DTNB, ARNT TACC3 PPI, NRP1-CendR mod, PDI inh, ALR inh)
O=C(NNS(=O)(=O)c1cc(Cl)cc(Cl)c1)c1sccc1-n1cccc1	ALR inh 88 (no result: ERp5 block)
COc1ccc(Nc2nc(-c3ccc4c(c3)NC(=O)CO4)cs2)cc1	none (no result: PglD DTNB)
CC(OC(=O)c1ccco1)C(=O)Nc1nc(-c2ccccc2)cs1 (centres undefined)	NRP1-CendR mod 30
Oc1ccc(Br)cc1-c1ccnn1-c1ccccc1	ALR inh 97.4
CN(C)/N=C/C=C1\CC/C(=C\c2ccc(F)c(F)c2)C1=O	none (no result: PglD DTNB)
O=[N+]([O-])c1cc(-c2ncccn2)c([N+](=O)[O-])s1	ALR inh 98
COCCN1C(=O)/C(=C2/C(=O)N(CC(=O)Nc3ccccc3Cl)c3ccccc32)SC1=S	NRP1-CendR mod 28
CCc1ccc(-c2nc(CSCC(=O)N3CCN(c4ccccn4)CC3)c(C)o2)cc1	ALR inh 85.1 (no result: ERp5 block)
COc1ccc(CN(C)C[C@@H]2Oc3ccc(NC(=O)CCCN(C)C)cc3C(=O)N([C@@H](C)CO)C[C@H]2C)cc1	none (no result: NRP1-CendR mod, PDI inh, ALR inh)
Cc1noc(NS(=O)(=O)c2ccc(NC(=O)CSc3ncccn3)cc2)c1C	ALR inh 98
CC(C)CCc1c(O)nc(SCC(C)C)[nH]c1=O	ALR inh 88.7 (no result: PglD DTNB)
